These results are taken from ChEMBL document CHEMBL3988442, “University of Dundee, Small-Polar-MMV Screening Library” (2021).

Assay [1] concerns the target T1, Aspartate--tRNA(Asp/Asn) ligase (Mycobacterium tuberculosis (strain ATCC 25618 / H37Rv)) (UniProt P9WFW3). Also: in the data most compounds retested in dose-response had high values.
T1 sequence (whole entry): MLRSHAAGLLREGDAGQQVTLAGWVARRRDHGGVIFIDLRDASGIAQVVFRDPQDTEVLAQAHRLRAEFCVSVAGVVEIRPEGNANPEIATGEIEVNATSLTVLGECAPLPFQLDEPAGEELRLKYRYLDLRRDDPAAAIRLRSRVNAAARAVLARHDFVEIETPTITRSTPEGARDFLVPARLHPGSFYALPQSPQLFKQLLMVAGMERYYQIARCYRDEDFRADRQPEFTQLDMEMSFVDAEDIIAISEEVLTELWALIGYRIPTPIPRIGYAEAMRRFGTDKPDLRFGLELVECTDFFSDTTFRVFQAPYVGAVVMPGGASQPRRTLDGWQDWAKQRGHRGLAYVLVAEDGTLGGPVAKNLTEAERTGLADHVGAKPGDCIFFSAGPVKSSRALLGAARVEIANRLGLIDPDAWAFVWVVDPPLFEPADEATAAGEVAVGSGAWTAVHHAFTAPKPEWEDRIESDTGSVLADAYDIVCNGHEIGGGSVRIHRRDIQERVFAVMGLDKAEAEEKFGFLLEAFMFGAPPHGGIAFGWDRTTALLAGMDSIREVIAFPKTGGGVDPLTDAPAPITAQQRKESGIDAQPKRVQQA
The assay is described as follows: Assay for Asp RNA synthetase-1 from Mycobacterium tuberculosis. Format: functional. Details: scale not given: direction of the effect not stated beside the values. As to conditions: 30 µM.

Assay [2] has as its target Shiga toxin 2 (Escherichia coli O157:H7) (UniProt P09385+P09386). The assay is described as follows: E. coli 0.157:H7 Shiga Toxin SOP - stx2 screening assay. Format: functional. Details: scale not given: direction of the effect not stated beside the values. The settings on record: 30 µM.

Take `Cc1cn[nH]c1C1CCCCN1C(=O)CCN1CCCCCC1` (configuration not stated): the Percent Effect in assay [1] came to 8.57%; in assay [2], 28.2%.

Regarding `CC(C)c1cc(N2CCC(N)CC2)n2nccc2n1`, the values for the Percent Effect in assay [1] and in assay [2] were -0.232% and 19.8%, respectively.

For `Fc1ccc(CN2CCCC2Cn2cccn2)c2ncccc12` (configuration not stated), the Percent Effect in assay [1] is -2.13%; in assay [2], -3.45%.

Regarding `CNc1cncc(C2CCCN2C(=O)c2ccc3oc(=O)n(C)c3c2)n1` (configuration not stated), the Percent Effect in assay [1] was found to be 5.14%; in assay [2], 3.86%.

For `CC(C)c1nn(C)c(N2CCOCC2)c1CN[C@H](C)CO`, the Percent Effect in assay [1] was -1.94%; in assay [2], 30.8%.

On to `O=C(CC1CC1)N1CCC2(CC1)CN(c1ncccn1)CCO2`, for which the values for the Percent Effect in assay [1] and in assay [2] were -1.87% and 5.46%, respectively.

Regarding `COc1ccc(C(=O)N2CCC(Nc3ccc(C)nn3)CC2)c(F)c1`, the Percent Effect in assay [1] is 4.79%; in assay [2], -6.61%.

In the case of `Cc1ccc(C)c(C(C(=O)O)N2CCCN(Cc3ccccn3)CC2)c1` (configuration not stated), the Percent Effect in assay [1] is -3.28%; in assay [2], 2.34%.

On to `Cc1cnn(C2CN(CC(=O)NCc3ccccn3)C2)c1`, for which the Percent Effect in assay [1] turned out to be 5%; in assay [2] it was 21.1%.

Turning to `Cc1ccc(NC(=O)C2CSCN2C(=O)c2cc[nH]n2)c(C)c1` (configuration not stated), the values for the Percent Effect in assay [1] and in assay [2] were -3.15% and 12%, respectively.

`Cc1nc(COCc2cnc3n2CCN(CC2CCC2)C3C)cs1` (configuration not stated): the results for the Percent Effect in assay [1] and in assay [2] were -6% and -3.62%, respectively.

Regarding `Cc1ccc(C(CNC(=O)NCc2cc[nH]n2)N2CCOCC2)o1` (configuration not stated), the Percent Effect in assay [1] is 0.256%; in assay [2] it was -34.1%.

Turning to `Cc1cnn(CCNCc2cccnc2)c1`, the Percent Effect in assay [1] was -0.568%; in assay [2], -3.36%.

As to `CNC(=O)COc1ccc(CNCc2ccc(F)cc2F)cc1`, the Percent Effect in assay [1] was 3.4%; in assay [2], -35.4%.

As for `CS(=O)(=O)NCc1cc2n(n1)CCCN(Cc1nc3ccccc3[nH]1)C2`, the Percent Effect in assay [1] is -3.96%; in assay [2], 22.6%.

Consider `CCN1CCN(c2ccc(CNC(=O)c3ccc(Cl)o3)cn2)CC1`, for which the Percent Effect in assay [1] is -3.07%; in assay [2], -41.7%.

Turning to `Cc1nnc(NCc2cccnc2N(C)C)c(C#N)c1C`, the values for the Percent Effect in assay [1] and in assay [2] were 0.728% and 0.124%, respectively.

With `CC(=O)NCCNC(=O)CN1CCN(Cc2nccn2C)C(C)C1` (configuration not stated), the Percent Effect in assay [1] amounted to 2.19%; in assay [2] it was 2.09%.

Turning to `CN(CC1COc2ccccc2O1)C(=O)NCCCn1cncn1` (configuration not stated), the Percent Effect in assay [1] amounted to 1.57%; in assay [2], 21.4%.

Regarding `Cc1ccc(CC(=O)N2CSCC2C(=O)N(C)Cc2ccco2)o1` (configuration not stated), the Percent Effect was 8.09% in assay [1] and 12% in assay [2].

For the compound `Cc1nc(CN2CCCN(C(=O)c3ccccn3)CC2)oc1C`, the Percent Effect was -0.692% in assay [1] and 25.9% in assay [2].

For `Cc1cnn(CC2CN(Cc3cccc(C(=O)N(C)C)c3)CCO2)c1` (configuration not stated), the Percent Effect in assay [1] was 2.43%; in assay [2], -24.4%.

With `CCn1cnnc1CNC(=O)N1CCN(Cc2ccccc2)CC1`, the Percent Effect is -0.692% in assay [1] and 8.37% in assay [2].

Take `CC(=O)N(Cc1noc(C2CC2)n1)C1CCN(Cc2ccncc2)C1` (configuration not stated): the Percent Effect in assay [1] is 1.34%; in assay [2] it was -5.75%.

On to `CN(C)C(CNC(=O)c1cc2c([nH]c1=O)CCCC2=O)c1ccsc1` (configuration not stated), for which the Percent Effect is 2.97% in assay [1] and -21.1% in assay [2].

For the compound `CSCC(=O)N1CCC2(CC1)c1ccccc1CC2O` (configuration not stated), the Percent Effect in assay [1] is 0.357%; in assay [2], -32.5%.

Take `CC(C)CCC(=O)NC(C)c1nnc2n1CCCCC2` (configuration not stated): the results for the Percent Effect in assay [1] and in assay [2] were 1.76% and -17.4%, respectively.

With `Cc1nc(CN2CCc3cncnc3C2)oc1C`, the figures for the Percent Effect in assay [1] and in assay [2] were -1.67% and -14.4%, respectively.

Regarding `CCOCC1CN(C(=O)c2cccn2C)Cc2cnn(CC3CC3)c21` (configuration not stated), the values for the Percent Effect in assay [1] and in assay [2] were 5.55% and -5.56%, respectively.

For `O=c1[nH]c(CCN2CCCC(Cn3cncn3)C2)nc2ccccc12` (configuration not stated), the results for the Percent Effect in assay [1] and in assay [2] were -3.23% and -25.8%, respectively.

Take `Cc1cc(C)n(CC2CCCCN2Cc2cscn2)n1` (configuration not stated): the Percent Effect in assay [1] was -3.34%; in assay [2] it was 25.2%.

In the case of `Cc1cc(C(=O)NCc2ccc(N3CCCC(C(N)=O)C3)cc2)[nH]n1` (configuration not stated), the Percent Effect is -3.98% in assay [1] and -16.8% in assay [2].

For `Cn1cc(C(=O)NC[C@@H]2OC[C@H]3CN(S(C)(=O)=O)CC[C@H]32)cn1`, the Percent Effect in assay [1] is 0.41%; in assay [2] it was -26.8%.

On to `COc1nn(C)c2c1CCCN(C(=O)c1ccccc1)C2`, for which the Percent Effect in assay [1] is -0.268%; in assay [2], -9.13%.

With `CCn1nc2c(cc1=O)CN(Cc1nc(N)c3ccccc3n1)CC2`, the Percent Effect is 1.61% in assay [1] and 15.6% in assay [2].

Regarding `c1ccc(-c2nnn3c2COC(CNCC2CCOCC2)C3)cc1` (configuration not stated), the Percent Effect in assay [1] was 2.63%; in assay [2], -21.1%.

Turning to `COc1cccc2c1ccn2CCC(=O)N1CCCC(C(=O)O)C1` (configuration not stated), the Percent Effect in assay [1] was 6.53%; in assay [2], -30.4%.

Regarding `COc1ccc(-c2noc(C(=O)NCCN3CCCCC3)n2)cc1OC`, the Percent Effect was -1.25% in assay [1] and -77.4% in assay [2].

On to `COc1ccc(COCC(O)CNC(=O)c2cc(C)cc(C)c2)cc1` (configuration not stated), for which the figures for the Percent Effect in assay [1] and in assay [2] were -0.859% and -16.6%, respectively.

As for `O=C(C1CC1)N1CCCC1C1CCN(Cc2ccccc2)CC1` (configuration not stated), the Percent Effect in assay [1] was -4.34%; in assay [2], -13.2%.

In the case of `COCCN(C)C[C@@H]1CN(C(=O)c2ccoc2)C[C@@H]1CO`, the Percent Effect was -4.07% in assay [1] and 15.1% in assay [2].

Turning to `O=C1CCC2(CCN(Cc3cc(F)cc(F)c3)CC2)CN1CCO`, the Percent Effect was -0.529% in assay [1] and 6.69% in assay [2].

Consider `CCOCCC(=O)Nc1cccc(Oc2ccccn2)c1`, for which the Percent Effect in assay [1] is 5.81%; in assay [2] it was -31.9%.

As to `N#Cc1cccc(S(=O)(=O)NC2CCN(Cc3ccccc3)C2=O)c1` (configuration not stated), the Percent Effect is -1.89% in assay [1] and 8.07% in assay [2].

For the compound `Cc1ccccc1CNC(=O)Cc1c(C)nc2cc(=O)[nH]n2c1C`, the Percent Effect in assay [1] is -0.856%; in assay [2], 17.8%.

With `COCCCN(CCOC)C(=O)Nc1ccccc1Br`, the Percent Effect in assay [1] was -10.6%; in assay [2] it was -6.69%.

With `COc1ccc(CC(=O)N2CCCCC2Cn2cccn2)cc1OC` (configuration not stated), the Percent Effect in assay [1] is -2.34%; in assay [2] it was -6.84%.

`O=C(NCc1csc(Br)c1)c1ccc(=O)[nH]n1`: the Percent Effect in assay [1] is -0.83%; in assay [2] it was -13.6%.

As for `CCC(=O)N1CCCC(c2cc(Nc3ncccn3)nc(C)n2)C1` (configuration not stated), the Percent Effect turned out to be 1.35% in assay [1] and 12.4% in assay [2].

In the case of `CS(=O)(=O)N1CCC2(CC1)CC(CC(=O)NC1CC1)c1ccccc12` (configuration not stated), the Percent Effect in assay [1] was 6.15%; in assay [2] it was 4.11%.

Turning to `COC(=O)N1C[C@H]2CC[C@@H]1CN(Cc1cscn1)C2`, the Percent Effect was -3.45% in assay [1] and 17.3% in assay [2].
